Laboratory results from PubChem BioAssay (NCATS).
Values joined by “and” are separate entries in the source; they are usually repeats but may differ in a detail not shown here. Identical values can stand only once. Results filed as inconclusive are left out. Active and inactive are the calls of the source. Unless noted, the call rests on the fitted dose curve; in most records, active means well fitted curve in the direction sought with a large enough effect; inconclusive means small, poorly fitted or top-dose-only effect, or another doubt; inactive means no such curve, though single readings can be large; an effect the other way counts as inactive or inconclusive.

Legend:
[1] = S16 Schwann cell PMP22 intronic element beta-lactamase assay (AID 624044; calls by dose curve;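 further: 0% = DMSO and -100% = potassium clavulanate positive control; nearly all actives have a fitted effect of over 15% in size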); details: S16 rat Schwann cells, PMP22 element beta-lactamase FRET, 24 h; ratio activity, negative = inhibition: at 38.3 µM (top of the series)
Summary of the method: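 Beta-lactamase reporter under a PMP22 intronic regulatory element in stable S16 rat Schwann cells; 24 h compound exposure. 460 nm blue signal normalized between DMSO (0%) and potassium clavulanate, with 535 nm FRET tracking viability; curves classed by r2 and response.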

[2] = qHTS assay for small molecule agonists of the antioxidant response element (ARE) signaling pathway (AID 651741; active means well fitted activation curve with a large enough effect in the signal ratio; the % refers to the signal ratio; further: % of control where 0% means no effect)
Summary of the method: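 Reporter: beta-lactamase under ARE, stably in HepG2. Exposure: 16 h, 37 C, compounds delivered in DMSO by pin tool after 5 h cell preincubation. Readout: FRET substrate fluorescence after 2 h at RT.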

[3] = qHTS assay for small molecule activators of the p53 signaling pathway (AID 651743; active means well fitted activation curve with a large enough effect in the signal ratio, not every such curve was filed as active; the % refers to the signal ratio; further: % of control where 0% means no effect); details: HCT-116 p53RE-bla, beta-lactamase FRET ratio, 16 h; activation: active compounds read high
Summary of the method: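 Agonist-mode quantitative HTS in HCT-116 cells carrying a p53-response-element beta-lactamase reporter; 16 h compound treatment at 37 C, then FRET substrate loading for 2 h at room temperature and fluorescence read.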

[4] = qHTS assay for small molecule disruptors of the mitochondrial membrane potential - 1 hr assay (AID 651754; calls by dose curve; further: on the % scale 0 is the no-effect control and ±100 the full control effect; nearly all actives have a fitted effect of over 35% in size)
Summary of the method: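 Mitochondrial potential in living HepG2 cells after 1 hr compound treatment at 37C was read with Mito-MPS dye added for a further 30 min. Red aggregate and green monomer fluorescence were measured; loss of potential leaves dye as cytoplasmic monomers.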

[5] = qHTS assay for small molecule disruptors of the mitochondrial membrane potential - 5 hr assay (AID 651755; calls by dose curve; further: on the % scale 0 is the no-effect control and ±100 the full control effect; nearly all actives have a fitted effect of over 40% in size)
Summary of the method: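 Seed HepG2 overnight, add compound, incubate 5 hr at 37C and 5% CO2, stain 30 min with Mito-MPS, then measure monomer (490/535 nm) and aggregate (540/590 nm) fluorescence.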

[6] = target: Tumor necrosis factor (Homo sapiens) (UniProt P01375); assay: qHTS assay to identify small molecules that stimulate Tumor Necrosis Factor-alpha (TNF-alpha) secretion (AID 651757; active means well fitted curve in the direction sought with a large enough effect in the signal ratio; the % refers to the signal ratio; further: 0% is about no effect)
Summary of the method: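 Secreted TNF-alpha quantified by TR-FRET sandwich of two labeled anti-TNF-alpha antibodies, incubated 3 hr at room temperature. Preceded by 17 hr, 37 C compound treatment of THP-1 cells at 3000 cells/well.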

[7] = qHTS assay to identify small molecules that stimulate interleukin-8 (IL-8) secretion (AID 651758; active means well fitted activation curve with a large enough effect in the signal ratio; the % refers to the signal ratio; further: 0% is about no effect)
Summary of the method: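 Quantitative HTS in THP-1 monocytic cells at 2000 cells per well, with 16 hrs compound incubation at 37 C. IL-8 in the medium was then quantified by HTRF immunoassay, read after 1-3 hrs at room temperature.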

[8] = qHTS assay for environmental chemicals that activate the Aryl hydrocarbon Receptor (AhR) signaling pathway (AID 651777); details: 1A2-DRE human hepatoma cells, luciferase, 24 h; activation: active compounds read high; further: % of control where 0% means no effect; nearly all actives have a fitted effect of over 15% in size
Summary of the method: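 Measured luciferase activity, read 30 min after One-Glo addition at room temperature, from human hepatoma cells bearing a dioxin response element–CYP1A2 promoter reporter and exposed to compound for 24 hr at 37 C.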

[9] = target: Peroxisome proliferator-activated receptor alpha (Homo sapiens) (UniProt Q07869); assay: qHTS assay for small molecule agonists of the peroxisome proliferator-activated receptor alpha (PPARalpha) signaling pathway (AID 651778); details: PathHunter PPARalpha complementation, chemiluminescence, 6 h; max response: active compounds read high; further: % of control where 0% means no effect
Summary of the method: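 Cells plated at 2,000/well and held overnight at 37 C, 5% CO2, then compound added by pin tool for 6 hr; after PathHunter detection reagent and 60 min at room temperature, chemiluminescence from enzyme complementation was read.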

[10] = target: Nuclear receptor ROR-gamma (Homo sapiens) (UniProt P51449); assay: qHTS assay for small molecule antagonists of the retinoid-related orphan receptor gamma (ROR-gamma) signaling pathway (AID 651802);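 further: CHO cells with doxycycline-induced ROR-gamma expression; luciferase reporter luminescence driven by ROR response element; on the % scale 0 is the no-effect control and ±100 the full control effect; nearly all actives have a fitted effect of over 60% in size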
Summary of the method: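 Luminescence (One-Glo, 30 min RT) measured 16 h after compound addition and doxycycline induction at 37C. Reporter: RORE-luciferase under TET-inducible ROR-gamma in CHO cells.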

[11] = qHTS assay for small molecule agonists of the antioxidant response element (ARE) signaling pathway measured by Nrf2-dependant transcriptional activity (AID 720636; active means well fitted curve in the direction sought with a large enough effect in the repeat runs; an effect the other way counts as inactive or inconclusive;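 further: HepG2 cells with an ARE-driven luciferase reporter; % of control where 0% means no effect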)
Summary of the method: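 In HepG2 cells engineered with an Nrf2-responsive luciferase gene, ARE induction was quantified as luminescence after 16 hr compound treatment at 37 C.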

[12] = qHTS assay for small molecule antagonists of the retinoid-related orphan receptor gamma (ROR-gamma) signaling pathway - cell viability counter screen (AID 720652; active means well fitted curve in the direction sought with a large enough effect in the repeat runs; an effect the other way counts as inactive or inconclusive;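 further: CHO reporter cells with doxycycline-induced ROR-gamma expression; compound exposure lasted 16 hr before ATP read; on the % scale 0 is the no-effect control and ±100 the full control effect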)
Summary of the method: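 Cytotoxicity counter screen: intracellular ATP (CellTiter-Glo luminescence) measured in the doxycycline-induced CHO RORE-luciferase reporter line after 16 hr compound exposure at 37 C, 5% CO2.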

[13] = qHTS assay for small molecule agonists of the antioxidant response element (ARE) signaling pathway measured by Nrf2-dependant transcriptional activity - cell viability counter screen (AID 720653; active means well fitted curve in the direction sought with a large enough effect in the repeat runs; an effect the other way counts as inactive or inconclusive; further: on the % scale 0 is the no-effect control and ±100 the full control effect); details: ARE-bla HepG2 viability, CellTiter-Glo ATP luminescence, 16 h; max response: active compounds read low
Summary of the method: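 ARE-bla HepG2 cells (2,000/well) rested 5 hrs at 37C/5% CO2, then exposed to compounds in DMSO for 16 hrs. Viability was read in the same wells as intracellular ATP by luminescence, 30 min at room temperature after reagent addition.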

[14] = qHTS assay for cell viability of HEK293 cells (AID 743288); details: ATP luminescence (CellTiter-Glo), 18 h; max response: active compounds read low; further: on the % scale 0 is the no-effect control and ±100 the full control effect; nearly all actives have a fitted effect of over 50% in size
Summary of the method: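 ATP luminescence (CellTiter-Glo) reports metabolically competent cell number after parental HEK293 cells, 2,000/well, were treated with DMSO-dissolved compounds for 18 h at 37 C; reagent incubation 30 min, room temperature.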

[15] = qHTS assay for cell viability of the p53RE-bla HCT-116 cell line (AID 743292); further: on the % scale 0 is the no-effect control and ±100 the full control effect; nearly all actives have a fitted effect of over 55% in size
Summary of the method: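 Intracellular ATP of p53RE-bla HCT-116 cells measured by luciferase luminescence following 16 h compound incubation at 37 C; DMSO-only wells served as vehicle controls.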

[16] = qHTS profiling for inhibitors of Plasmodium falciparum proliferation (AID 504749);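 further: 0% = DMSO vehicle and full inhibition = artemisinin control; nearly all actives have a fitted effect of over 60% in size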; details: P. falciparum in erythrocytes, SYBR Green DNA, 72 h, at 28.7 µM (top of the series)
Summary of the method: (§1)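 Quantitative HTS: compounds pinned into medium, infected erythrocytes added (0.3% parasitemia, 2.5% hematocrit), 72 h culture at 37 C under 5% CO2. Saponin/Triton lysis with SYBR Green I, overnight RT, then fluorescence read.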

3D7 = assay: as above; details: P. falciparum in erythrocytes, SYBR Green DNA, 72 h; series mostly up to 28.7 µM
Summary of the method: as §1

7G8 = assay: as above; details: P. falciparum in erythrocytes, SYBR Green DNA, 72 h; series mostly up to 28.7 µM
Summary of the method: as §1

AA1029 = assay: as above; details: P. falciparum in erythrocytes, SYBR Green DNA, 72 h; series mostly up to 28.7 µM
Summary of the method: as §1

AS120 = assay: as above; details: P. falciparum in erythrocytes, SYBR Green DNA, 72 h; series mostly up to 28.7 µM
Summary of the method: as §1

ATS189 = assay: as above; details: P. falciparum in erythrocytes, SYBR Green DNA, 72 h; series mostly up to 28.7 µM
Summary of the method: as §1

ATS95 = assay: as above; details: P. falciparum in erythrocytes, SYBR Green DNA, 72 h; series mostly up to 28.7 µM
Summary of the method: as §1

C2A = assay: as above; details: P. falciparum in erythrocytes, SYBR Green DNA, 72 h; series mostly up to 28.7 µM
Summary of the method: as §1

CP185 = assay: as above; details: P. falciparum in erythrocytes, SYBR Green DNA, 72 h; series mostly up to 28.7 µM
Summary of the method: as §1

CP191 = assay: as above; details: P. falciparum in erythrocytes, SYBR Green DNA, 72 h; series mostly up to 28.7 µM
Summary of the method: as §1

CP192 = assay: as above; details: P. falciparum in erythrocytes, SYBR Green DNA, 72 h; series mostly up to 28.7 µM
Summary of the method: as §1

CP194 = assay: as above; details: P. falciparum in erythrocytes, SYBR Green DNA, 72 h; series mostly up to 28.7 µM
Summary of the method: as §1

CP201 = assay: as above; details: P. falciparum in erythrocytes, SYBR Green DNA, 72 h; series mostly up to 28.7 µM
Summary of the method: as §1

CP203 = assay: as above; details: P. falciparum in erythrocytes, SYBR Green DNA, 72 h; series mostly up to 28.7 µM
Summary of the method: as §1

CP211 = assay: as above; details: P. falciparum in erythrocytes, SYBR Green DNA, 72 h; series mostly up to 28.7 µM
Summary of the method: as §1

CP215 = assay: as above; details: P. falciparum in erythrocytes, SYBR Green DNA, 72 h; series mostly up to 28.7 µM
Summary of the method: as §1

CP217 = assay: as above; details: P. falciparum in erythrocytes, SYBR Green DNA, 72 h; series mostly up to 28.7 µM
Summary of the method: as §1

CP237 = assay: as above; details: P. falciparum in erythrocytes, SYBR Green DNA, 72 h; series mostly up to 28.7 µM
Summary of the method: as §1

CP238 = assay: as above; details: P. falciparum in erythrocytes, SYBR Green DNA, 72 h; series mostly up to 28.7 µM
Summary of the method: as §1

CP247 = assay: as above; details: P. falciparum in erythrocytes, SYBR Green DNA, 72 h; series mostly up to 28.7 µM
Summary of the method: as §1

CP250 = assay: as above; details: P. falciparum in erythrocytes, SYBR Green DNA, 72 h; series mostly up to 28.7 µM
Summary of the method: as §1

CP252 = assay: as above; details: P. falciparum in erythrocytes, SYBR Green DNA, 72 h; series mostly up to 28.7 µM
Summary of the method: as §1

Sequence of Peroxisome proliferator-activated receptor alpha (Homo sapiens) (Q07869 whole entry, looked up): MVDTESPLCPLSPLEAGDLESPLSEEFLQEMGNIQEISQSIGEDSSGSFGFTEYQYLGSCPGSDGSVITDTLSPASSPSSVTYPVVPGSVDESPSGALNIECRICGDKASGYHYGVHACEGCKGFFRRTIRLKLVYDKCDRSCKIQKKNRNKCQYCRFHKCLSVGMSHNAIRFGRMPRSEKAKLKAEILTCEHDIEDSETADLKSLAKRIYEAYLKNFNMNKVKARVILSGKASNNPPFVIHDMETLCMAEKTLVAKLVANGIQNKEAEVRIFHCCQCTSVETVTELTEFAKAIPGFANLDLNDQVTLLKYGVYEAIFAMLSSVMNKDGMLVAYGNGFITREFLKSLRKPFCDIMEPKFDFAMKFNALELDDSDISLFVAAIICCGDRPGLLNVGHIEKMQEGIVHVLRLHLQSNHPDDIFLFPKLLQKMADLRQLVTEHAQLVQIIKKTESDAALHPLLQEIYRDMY
Sequence of Nuclear receptor ROR-gamma (Homo sapiens) (P51449 whole entry, looked up): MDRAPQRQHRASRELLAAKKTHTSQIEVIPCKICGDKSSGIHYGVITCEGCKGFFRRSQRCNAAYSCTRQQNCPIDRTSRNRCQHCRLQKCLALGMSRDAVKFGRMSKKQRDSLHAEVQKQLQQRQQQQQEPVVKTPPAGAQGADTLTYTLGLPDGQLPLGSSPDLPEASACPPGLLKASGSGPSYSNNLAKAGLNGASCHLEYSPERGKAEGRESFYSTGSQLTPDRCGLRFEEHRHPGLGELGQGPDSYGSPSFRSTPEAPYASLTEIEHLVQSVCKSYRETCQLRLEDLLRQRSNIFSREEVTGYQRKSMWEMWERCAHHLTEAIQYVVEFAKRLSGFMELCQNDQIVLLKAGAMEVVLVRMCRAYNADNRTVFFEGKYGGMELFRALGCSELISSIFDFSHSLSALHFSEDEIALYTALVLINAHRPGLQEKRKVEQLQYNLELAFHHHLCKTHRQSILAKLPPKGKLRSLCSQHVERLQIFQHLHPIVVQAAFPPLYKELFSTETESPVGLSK
Sequence of Tumor necrosis factor (Homo sapiens) (P01375 whole entry, looked up): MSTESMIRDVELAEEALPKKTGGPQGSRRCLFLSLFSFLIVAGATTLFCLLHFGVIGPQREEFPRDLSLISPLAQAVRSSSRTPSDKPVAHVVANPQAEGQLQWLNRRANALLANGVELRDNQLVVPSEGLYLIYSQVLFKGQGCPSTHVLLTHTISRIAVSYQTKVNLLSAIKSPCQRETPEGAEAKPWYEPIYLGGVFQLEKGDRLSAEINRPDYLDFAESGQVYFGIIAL

CN1[C@H]2CC(OC(=O)[C@H](CO)c3ccccc3)C[C@H]1[C@H]1O[C@H]12 (stereo partly drawn)
inactive: Potency [1] | Potency [2] | activation [3] -1.86% and -3.02% | Potency [4] | Potency [5] | outcome [6] | outcome [7] | activation [8] -0.0972% and -0.778% | max response [9] -2.4% and 1.32% | Potency [10] | Potency [11] | Potency [12] | max response [13] 0.433% and 4.93% | max response [14] -2.2% and 1.37% | Potency [15] | activity, negative = inhibition ([16]; parasite line A) 1.25% | activity, negative = inhibition ([16]; parasite line B) -7.4% | Potency (3D7) | Potency (7G8) | Potency (AA1029) | Potency (AS120) | Potency (ATS189) | Potency (ATS95) | Potency (C2A) | Potency (CP185) | Potency (CP191) | Potency (CP192) | Potency (CP194) | Potency (CP201) | Potency (CP203) | Potency (CP211) | Potency (CP215) | Potency (CP217) | Potency (CP237) | Potency (CP238) | Potency (CP247) | Potency (CP250) | Potency (CP252)
